Here are results for 39 sequences from the OligoGym collection.
Further: reference of the scale not given here.

The first test concerns the target VAX1. As to the kind of experiment: pooled miR-30 sensor sort-seq; sequence = guide strand. The conditions noted are these: shRNA.
The sequence TTCTTTATTGTTGGTCCGGGAG gave a sensor-assay potency score (higher = more potent) of -1.06. As for TTTACTTTTGTTACAATCCTCA, the sensor-assay potency score (higher = more potent) is -0.228. Sequence TTTTGTTTTTTTATCCCGCGTT registered a sensor-assay potency score (higher = more potent) of -0.396. Same read-out and setting: the result for TCTCGGACCAGGATCCGGCGGC reads -0.716. On to TACTTTTGTTACAATCCTCAGC, for which the sensor-assay potency score (higher = more potent) was -0.412. On to TTACTTTTGTTACAATCCTCAG, for which the sensor-assay potency score (higher = more potent) was -1.22. TTGGGCAGGATGATCTCTCGGA showed a sensor-assay potency score (higher = more potent) of -0.0889.

Take TTCTTCTGCTTGGTGCGCCGGT: the sensor-assay potency score (higher = more potent) was -0.49. TTCTTTTGTTTTTTTATCCCGC had a sensor-assay potency score (higher = more potent) of -0.672. Take TGGAACTCCATCTCCAGCCGAT: the sensor-assay potency score (higher = more potent) is -1. In turn, TTTGTTTTTTTATCCCGCGTTT gave a sensor-assay potency score (higher = more potent) of -0.944. On the same count and under the same terms, the same measure for TTTTGTTACAATCCTCAGCAGC: -0.447.

Another test concerns the target VDAC1. Described as above. The conditions noted are these: shRNA.
Consider TTACTGTTTCCTGCTGTCCAGG, for which the sensor-assay potency score (higher = more potent) was -1.19. On to TTCACTTTAGCCGAGAAGCAGG, for which the sensor-assay potency score (higher = more potent) is -0.473.

With TCTGAGTGTATCCTAAACCTAT, the sensor-assay potency score (higher = more potent) is -0.562. In turn, TTCTCTGTAAACGTCAGGCCGT showed a sensor-assay potency score (higher = more potent) of -0.7. As to TTAGAGTCTGAGTGTATCCTAA, the sensor-assay potency score (higher = more potent) was -0.253. On the same count and under the same terms, the same measure for TCTTCCACAGTAATCTCGGTGC: -0.38; for TAGTGTATTGTCGGTATTCCAT: -0.621. For TTTTGTTTTCAAATCAAGCTTT, the sensor-assay potency score (higher = more potent) was -0.155. For the sequence TATCCTAAACCTATCAGGCTGG, the sensor-assay potency score (higher = more potent) is -0.545. On the same count and under the same terms, the same measure for ATTCACATTAGTGTGAAGCTGG: 0.0233; for TAGGTGAGAAGGATGAATCGAA: 0.744. In turn, TTTGTTTTCAAATCAAGCTTTA came in with a sensor-assay potency score (higher = more potent) of -0.535.

The next test deals with VDAC3. The test is described as above. The note with it: shRNA.
On to TCTATATCAACATTACTGCCAA, for which the sensor-assay potency score (higher = more potent) is -0.2.

The sequence TTCAGGTCTATCTTGACCATGC gave a sensor-assay potency score (higher = more potent) of -0.432.

For the sequence TTGTCTGTGTTCCATTTCTGGG, the sensor-assay potency score (higher = more potent) was -1.15. Take TTCATTTCTCTTCACTTCCAGG: the sensor-assay potency score (higher = more potent) is -0.789. With TTGGTTTTCAGGTCTATCTTGA, the sensor-assay potency score (higher = more potent) is 0.398. TTATATTTGGTTTCTAGGTTGC returned a sensor-assay potency score (higher = more potent) of -0.0958. In the case of TTCAATCTTCTCATTCACCTTC, the sensor-assay potency score (higher = more potent) came to 0.828. For the sequence TTTCAGGTCTATCTTGACCATG, the sensor-assay potency score (higher = more potent) was -1.45. Consider TCCTTTGTTGAAGACATCCTTA, for which the sensor-assay potency score (higher = more potent) is -0.879.

TCTGGTAGATAGAACCTCCAAA returned a sensor-assay potency score (higher = more potent) of -0.313.

In the case of TAGAGTATTGTCTGTGTTCCAT, the sensor-assay potency score (higher = more potent) was -0.216. For TATCAGTGTAAGCATGACCAGA, the sensor-assay potency score (higher = more potent) was -0.976.

For another test, the target named is VGLL2. The description is as above. The conditions noted are these: shRNA.
TACTTCTCTACCACAGTCTTAG yielded a sensor-assay potency score (higher = more potent) of -0.503. The same measure, in the same setting: the result for TTAAACATAACTCAGTCTTTGG reads -0.689.

Take TAATGTTCGTCTCTTCTTCCTC: the sensor-assay potency score (higher = more potent) is -0.332.
